# Reference: PubChem BioAssay AID651814 (National Center for Advancing Translational Sciences (NCATS), 2012)
# Values joined by “and” are separate entries in the source; they are usually repeats but may differ in a detail not shown here. Identical values can stand only once. The campaign covered roughly 2,100 compounds. About 590 (28%) were called active. Roughly 42% stayed inconclusive and do not appear here. Calls follow the shape of the dose curve; as a rule, active = well fitted inhibition curve with a large enough effect; inconclusive = small, poorly fitted or top-dose-only effect; inactive = flat fitted curve, though single readings scatter. This is one part of the list.
# Target: DNA dC->dU-editing enzyme APOBEC-3F (Homo sapiens) (UniProt Q8IUX4)
# Sequence (Q8IUX4 whole entry, looked up): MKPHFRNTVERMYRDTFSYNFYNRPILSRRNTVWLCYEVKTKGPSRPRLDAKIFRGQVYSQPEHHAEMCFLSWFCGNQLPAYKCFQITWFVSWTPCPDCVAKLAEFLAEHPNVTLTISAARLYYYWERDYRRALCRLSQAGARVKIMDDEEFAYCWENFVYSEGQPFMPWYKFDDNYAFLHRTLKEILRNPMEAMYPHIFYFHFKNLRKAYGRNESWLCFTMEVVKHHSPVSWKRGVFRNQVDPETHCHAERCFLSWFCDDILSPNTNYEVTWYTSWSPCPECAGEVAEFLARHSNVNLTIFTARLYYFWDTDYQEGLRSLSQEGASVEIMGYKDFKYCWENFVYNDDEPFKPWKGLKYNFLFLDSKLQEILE
# Test: qHTS for inhibitors of Vif-A3F interactions: Cherry picks; also: nearly all actives have a fitted effect of over 70% in size;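 as to max response: % of control where 0% means no effect; active compounds raise eYFP fluorescence by blocking Vif-driven A3F loss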
# Settings: HeLa A3F-eYFP + Vif (tagged APOBEC3F with the HIV-1 protein that degrades it), eYFP fluorescence, 24 h
# How it was run: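 Read-out: yellow fluorescence (ex 488 nm, em 500-530 nm) by laser-scanning cytometer after 24 h compound exposure, several concentrations, at 37 deg C. Cells: HeLa line stably co-expressing Vif and C-terminally eYFP-tagged A3F; MG132 served as positive control.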
# Potency is read from the fitted curve at half-maximal effect.
Structure (SMILES),Potency,max response
COc1ccc(-c2cc(NC=O)c3ncc(-c4ccc(OC)c(OC)c4)n3c2)cc1OC,7.04 µM (active),
CN(C)c1ccc(/C=C/c2ccnc3ccccc23)cc1O,11.6 µM (active),
CCOC(=O)c1cc(-c2ccccc2)sc1NC(=S)Nc1cc(C)ccn1,8.2 µM (active),
Cc1ccc(C(=O)CCC(=O)OCC(=O)Nc2ccccc2SCC#N)cc1,,-8.08% (inactive)
C=CCN1C(=O)c2ccc(C(=O)N(CC(C)C)c3c(N)n(CCCC)c(=O)[nH]c3=O)cc2C1=O,,4.71% (inactive)
COc1ccc(N=Cc2c(O)n(-c3cccc(C)n3)c(=O)c3ccccc23)c(OC)c1,13 µM (active),
Cc1ccc(-n2c(O)c(/C=C3/C(c4ccccc4)=Nc4ccccc43)c(=O)[nH]c2=O)cc1,,-12.3% (inactive)
Nc1nc(-c2cc(O)ccc2[N+](=O)[O-])cc(-c2ccccc2)c1[N+](=O)[O-],12.5 µM (active),
Cc1cc(C)c2nccc(/C=C/c3ccc(N(C)C)cc3)c2c1,10.3 µM (active),
CC(=O)c1cccc(NC(=S)N2c3ccccc3CC2C)c1 (centres undefined),,9.61% (inactive)
CN1/C(=C\C=C(/C#N)C(=O)Nc2ccccc2F)C(C)(C)c2ccccc21,20.6 µM (active),
Nc1c(C(=O)Nc2ccc(F)cc2)sc2nc(-c3cccs3)cc(C(F)(F)F)c12,1.64 µM (active),
C[n+]1ccc(/C=C/c2cc[n+](C)c3ccccc23)c2ccccc21,11.6 µM (active),
CCC(=O)Nc1nonc1-c1nc2ccccc2n1Cc1ccccc1,,-26.4% (inactive)
Cc1ccc(CNC(=O)Cn2cc(C(=O)c3ccc(Cl)cc3)c(=O)c3ccc(C)nc32)cc1,,-28.8% (inactive)
Cc1cc(-c2ccccc2)c2c3c(c(-c4ccccc4)n2n1)c(=O)n(C)c(=O)n3C,,-9.86% (inactive)
CC(C)Cn1c(N)c(C(=O)COC(=O)c2ccc([N+](=O)[O-])o2)c(=O)n(C)c1=O,,3.32% (inactive)
CCCCN1C(=O)/C(=C/C=C2/CC(C)(C)CN2C)SC1=S,3.96 µM (active),
S=C(NCc1ccco1)Nc1ccc(Cl)cn1,,-0.0392% (inactive)
COc1cc(OC)cc(C(=O)Nc2ccc(N3CCN(C(=O)c4cccs4)CC3)cc2)c1,,-11.5% (inactive)

Structure (SMILES),Potency,max response
Cc1ccc(C)c(NC(=O)Cn2cc(S(=O)(=O)Cc3cccc(Cl)c3)c3ccccc32)c1,8.2 µM (active),
C1=Cc2ccccc2/C1=C\c1cc2c3c(c1)CCCN3CCC2,18.4 µM (active),
CC(C)(C)c1ccc(OCC(=O)Nc2ccc3c4c(cccc24)C(=O)NC3=O)cc1,,5.82% (inactive)
COc1cc(C(=O)Nc2nnc(Cc3ccccc3)s2)cc(OC)c1OC,,-23.2% (inactive)
Cc1cc(N2CCN(C)CC2)ccc1NC(=O)c1c2c(nc3ccccc13)CCN(Cc1ccccc1)C2,,-29.2% (inactive)
CCCN(CCC)c1ccc(/C=C/c2ccnc3ccccc23)cc1,7.31 µM (active),
CN(C)C=Nc1c(Br)cc(Br)c2nonc12,14.6 µM (active),
COc1cc(C(=O)N/N=C/C2CC=CCC2)cc(OC)c1OC (centres undefined),,-15.3% (inactive)
O=C1c2cccc3c(N4CCCCC4)ccc(c23)C(=O)N1CCO,15.8 µM (active),
CCCCn1c(N)c(N(Cc2ccccc2OC)C(=O)c2ccc([N+](=O)[O-])s2)c(=O)[nH]c1=O,,-9.57% (inactive)
Cn1cc(C2=C(c3ccc(Cl)cc3Cl)C(=O)NC2=O)c2ccccc21,2.91 µM (active) and 14.6 µM (active),
COc1ccc(CCNC(=O)CC2(CC3=NS(=O)(=O)c4ccccc4N3)CCCC2)cc1OC,,-0.97% (inactive)
COc1ccccc1CCC(=O)Nc1ccc2c(c1)c(=O)n(C)n2Cc1ccc(F)cc1,,-22.3% (inactive)
CCCOc1cc(N(CC)CC)ccc1/C=C(/C#N)c1nc2ccc(C)cc2[nH]1,,0.514% (inactive)
Cc1ccc(-c2cn3nc(-c4ccccc4)c(-c4ccccc4)nc3n2)cc1,18.4 µM (active),
Cn1cc(/C=C2\SC(=O)N(c3ccccc3)C2=O)c2ccccc21,,-28.8% (inactive)
Cc1ccc(NC(=O)/C=C/c2ccc([N+](=O)[O-])s2)c(C)c1,5.17 µM (active),
Fc1cccc(Cc2c(-c3ccco3)nc3ccc(Br)cn23)c1,,-28.7% (inactive)
COc1cc2nc(SCC(=O)NCc3ccco3)n(Cc3ccc(Cl)cc3)c(=O)c2cc1OC,8.2 µM (active),
COc1cc(/C=C2\SC(=Nc3cccnc3)NC2=O)cc(OC)c1OC,,-8.17% (inactive)

Structure (SMILES),Potency,max response
COCCNC(=S)N/N=C(\C)c1ccccc1O,,0.575% (inactive)
CCOC(=O)Cc1csc(NC(=O)c2sc3nc4c(C)cc(C)cc4cc3c2N)n1,20.6 µM (active),
N#C/C(=C\c1ccccc1[N+](=O)[O-])C(=O)NCc1ccccc1,,-6.74% (inactive)
COc1ccc(-c2cc(NC(C)=O)c3ncc(-c4cc(OC)c(OC)c(OC)c4)n3c2)cn1,4.98 µM (active),
NNC(=O)c1cc2sccc2s1,,-9.98% (inactive)
CCn1cc(/C=C/c2cc[n+](C)cc2)c2ccccc21,0.79 µM (active),
N#Cc1cccn1-c1nccc(-c2cccs2)n1,12.5 µM (active),
COc1ccc2nc(SCC(=O)N3CC(=O)Nc4ccccc43)c(C#N)cc2c1,10.3 µM (active),
Cc1ccc(CN(C(=O)c2ccccc2F)c2ccccn2)o1,,-5.38% (inactive)
N=c1n(CC(=O)c2ccc([N+](=O)[O-])cc2)c2ccccc2n1Cc1ccccc1,14.6 µM (active),
CC1C/C(=N\NC(N)=S)c2cc(Cl)ccc2S1 (centres undefined),,-5.07% (inactive)
N#CC1=C(N)Oc2c(sc3ccccc23)C1c1ccco1 (centres undefined),,-18.3% (inactive)
CN(Cc1cnn(Cc2ccccc2)c1)C(=O)c1cccc(S(=O)(=O)N2CCOCC2)c1,,-22% (inactive)
Cc1cnc(NC(=O)CC(C)c2ccccc2)s1 (centres undefined),,-26.1% (inactive)
CC(=O)Nc1ccc(S(=O)(=O)Nc2nc3ccccc3nc2Sc2nncn2C)cc1,,-12.8% (inactive)
COC(=O)[C@@H]1Cc2c([nH]c3ccccc23)C(C)(C)N1C(=O)CCl,,-14.3% (inactive)
O=[N+]([O-])c1ccccc1C1Nc2cccc3cccc(c23)N1,,1.22% (inactive)
N#CC(C(=S)Nc1ccccc1)c1nc2ccccc2[nH]1 (centres undefined),,-16.9% (inactive)
O=C(CN1c2cccc3cccc(c23)S1(=O)=O)Nc1ccc(S(=O)(=O)N2CCOCC2)cc1,,-0.998% (inactive)
